Results filed as inconclusive are left out. Where a call stands in place of a potency, no number is given. Calls of active or inactive are those of the source. Calls follow the shape of the dose curve; as a rule, active = well fitted activation curve with a large enough effect; inconclusive = small, poorly fitted or top-dose-only effect; inactive = no such curve, though single readings can be large or run the other way.
Assay: qHTS Assay for Identifying a Potential Treatment of Ataxia-Telangiectasia: Hit Validation;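 also: phospho-KAP1 level by AlphaLISA as a proxy for ATM-like kinase activity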
Conditions: Ataxia-telangiectasia cell-based hit validation qHTS, in ATM-null A-T patient fibroblasts; series mostly up to 76.9 µM
Summary of the method: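 KAP-1 phosphorylation was read by AlphaLISA as a measure of ATM-like activity in ATM-null F2112 fibroblasts. Compounds spanned up to 76.7 uM final, with 60 min exposure at 37C and a 6 hr detection incubation at 25C.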
Potency is read from the fitted curve at half-maximal effect.

Compound | Potency
CCOC(=O)CN(C(=O)CSc1nnc(COc2ccc(OC)cc2)n1CC)c1ccccc1 | inactive
O=c1c2cc(Br)ccc2nc(-c2ccccc2)n1O | inactive
Cc1cc2nc3ccc(=[N+](C)C)cc-3sc2cc1N | inactive
O=C(Nc1ccc(N2CCCC2)cc1)c1ccc(Cl)cc1Cl | inactive
CN(CCc1ccccn1)C(=O)c1cc(COc2ccc(F)cc2F)on1 | inactive
CC(C)(C)n1nc2c(c1NC(=O)C1CC(=O)N(c3ccc(Cl)cc3)C1)CS(=O)(=O)C2 (stereo unspecified) | inactive
CC1=NOC2(C1)N(C)c1ccccc1C2(C)C (stereo unspecified) | inactive
COc1ccc(CCNC2=NCCS2)cc1OC | inactive
C[C@@H]1Cc2c(O)c(O)cc(O)c2C(=O)O1 | inactive
NC(=O)c1cc2ccccc2o/c1=N/NC(=O)c1cccc(F)c1 | inactive
O=C(CCCn1nnnc1CN1CCOCC1)N1CCC(c2ccc(F)cc2)C1 (stereo unspecified) | inactive
N#CCN1C(=O)C(=O)N(Cc2cccc(Cl)c2)C1=O | inactive
COc1ccc(N(C)S(=O)(=O)c2cccc(C(=O)OCC(=O)NCc3ccccc3OC)c2)cc1 | inactive
Cc1ccc(OC(=O)c2cc(C)nn2C(C)(C)C)cc1 | inactive
COc1ccc(C2(C)CC(C)(C)Nc3ccccc32)cc1 (stereo unspecified) | inactive
Cc1ccc(C)c(-c2csc(Nc3ncccn3)n2)c1 | inactive
CCC(=O)NC1=C(Cl)C(=O)C(NC(=O)CC)=C(Cl)C1=O | inactive
Cc1cc(C)n2nc(C(=O)OCCOc3ccc(F)cc3)nc2n1 | 58.2 µM (active)

Compound | Potency
CC(C)Nc1nc(Oc2ccc(=O)n(-c3ccccc3)n2)nc(N(C)C)n1 | inactive
Fc1ccc(C2=NOC(c3nnc(-c4ccccc4)o3)C2)cc1 (stereo unspecified) | inactive
CC(=O)NNC(=O)CN1C(=O)/C(=C/c2ccccc2)SC1=S | inactive
CC1CC(C)CN(S(=O)(=O)c2ccc(C(=O)NCCCn3ccnc3)cc2)C1 (stereo unspecified) | inactive
CCn1c2ccccc2c2c3ncc4cccn4c3ccc21 | 46.3 µM (active)
O=C1C2C3C=CC(CC3)C2C(=O)N1c1cccc(Br)c1 (stereo unspecified) | inactive
COC(=O)N/N=C/c1ccccc1OCCOc1ccc(OC)cc1 | inactive
COc1ccc(-c2nn(C)c(=O)[nH]2)cc1 | inactive
COC(=O)c1cccc2c1-c1ccccc1/C2=N\NC(N)=O | inactive
COc1ccc(NC(=O)C2CC2)cc1OC1CCCC1 | inactive
OC(COC(c1ccc(F)cc1)c1ccc(F)cc1)CN1CCCC1 (stereo unspecified) | inactive
CCC[C@H]1CCCC/C=C\CCCC(=O)OCCN1C(=O)OC(C)(C)C | inactive
CN(C)S(=O)(=O)c1ccc(NC(=O)c2ccc([N+](=O)[O-])cc2)cc1 | inactive
Cc1ccc(C(=O)Nc2sc3c(c2C(=O)O)CCCCC3)o1 | inactive
O=C1NC(=Nc2ccccc2)CS1 | inactive
COc1ccc(-n2c(=S)[nH]c3ccccc3c2=S)cc1 | inactive
CCC(C)NC(=O)c1cn(CCOC)c(=O)c2c1c1ccccc1n2C (stereo unspecified) | inactive
Cn1cc(/C=N/NC(N)=S)c2ccccc21 | inactive

Source: PubChem BioAssay AID493192 (National Center for Advancing Translational Sciences (NCATS), 2011)
